Source: PubChem BioAssay

Legend:
[1] = tested on: Human papillomavirus type 1a protein E7 (residues 44-93); test: HPV1a E7 fragment binders on microarrays, primary screen, biochemical, small-molecule microarray, residues 44-93, 635 nm fluorescence (AID 1108); details: small-molecule microarray binding, fluorescence 635 nm; higher = more signal;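 note: E7 fragment applied at 1 µg/mL in TBST for 1 h at 4 C; score combines spot fluorescence with its signal to noise ratio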
[2] = modulators of HCV replicon luciferase signal, primary screen, HCV replication inhibitor project, Huh7 cells, luciferase reporter (AID 1109); details: 48 h, higher = more signal;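 note: huh7 hepatoma cells harbouring a luciferase neomycin HCV replicon reporter; luciferase luminescence as measure of HCV replicon replication; test concentration not given here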
[3] = target: Left-right determination factor 2 (Homo sapiens) (UniProt O00292); test: LEFTY2 binders on small-molecule microarrays, primary screen, biochemical, small-molecule microarray, 635 nm fluorescence scan (AID 1110); details: LEFTY2 binding, higher = more signal
Chain of Left-right determination factor 2 (Homo sapiens) (O00292 whole entry, looked up): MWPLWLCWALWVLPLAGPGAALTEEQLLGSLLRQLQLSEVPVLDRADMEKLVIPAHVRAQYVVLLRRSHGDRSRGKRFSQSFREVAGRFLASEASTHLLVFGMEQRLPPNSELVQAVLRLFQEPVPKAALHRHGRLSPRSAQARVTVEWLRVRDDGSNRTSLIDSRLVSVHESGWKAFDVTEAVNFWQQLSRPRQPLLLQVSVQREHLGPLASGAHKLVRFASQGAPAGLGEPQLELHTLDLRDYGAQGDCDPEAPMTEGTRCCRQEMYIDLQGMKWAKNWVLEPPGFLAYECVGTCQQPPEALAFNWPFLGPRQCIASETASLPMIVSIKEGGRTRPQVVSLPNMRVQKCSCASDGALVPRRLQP

[4] = target: Calmodulin-1 (Homo sapiens) (UniProt P0DP23); test: CALM1 binders on microarrays, EGTA buffer, profiling panel, biochemical, small-molecule microarray, Cy5-labelled CALM1 (AID 1111); details: Cy5-CALM1 binding fluorescence, higher = more signal;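 note: labelled calmodulin applied in Tris saline Tween buffer holding calcium plus EGTA and DTT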
[5] = target: Calmodulin-1 (Homo sapiens) (UniProt P0DP23); test: calcium-bound CALM1 binders on microarrays, profiling panel, artefact control for SMM control-protein annotation, biochemical, small-molecule microarray, Cy5-labelled CALM1, plus calcium (AID 1112); details: Cy5-CALM1 binding fluorescence, higher = more signal;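 note: score merges spot fluorescence with signal to noise from triplicate slides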
[6] = small-molecule microarray binders of probe aWnt5a, primary screen, biochemical, biotinylated probe, 635/667 nm fluorescence (AID 1113); details: higher = more signal;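 note: score merges 667 nm fluorescence intensity with signal-to-noise per printed feature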
[7] = small-molecule microarray binders of probe aShh, primary screen, biochemical, biotinylated probe, 635/667 nm fluorescence (AID 1114); details: higher = more signal;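 note: probe is biotin-labelled aShh protein from a stem cell growth factor screen; measures binding of labelled protein to compounds printed on the slide; score merges feature fluorescence at 667 nm with signal-to-noise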
[8] = small-molecule microarray binders of probe aNog, primary screen, biochemical, biotinylated probe, 635/667 nm fluorescence (AID 1115); details: higher = more signal;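 note: probe is biotinylated aNog protein used at 0.15 µg/mL for 1 h at 4 C; z-score combines 667 nm fluorescence of each spot with its signal to noise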
[9] = target: Torsin-1A-interacting protein 1 (Homo sapiens) (UniProt Q5JTV8); test: LAP1 binders from COS7 cell lysate, primary screen, small-molecule microarray, 635/667 nm fluorescence (AID 1116); details: COS7-hLAP1 lysate binding, 635 nm fluorescence, higher = more signal
Chain of Torsin-1A-interacting protein 1 (Homo sapiens) (Q5JTV8 whole entry, looked up): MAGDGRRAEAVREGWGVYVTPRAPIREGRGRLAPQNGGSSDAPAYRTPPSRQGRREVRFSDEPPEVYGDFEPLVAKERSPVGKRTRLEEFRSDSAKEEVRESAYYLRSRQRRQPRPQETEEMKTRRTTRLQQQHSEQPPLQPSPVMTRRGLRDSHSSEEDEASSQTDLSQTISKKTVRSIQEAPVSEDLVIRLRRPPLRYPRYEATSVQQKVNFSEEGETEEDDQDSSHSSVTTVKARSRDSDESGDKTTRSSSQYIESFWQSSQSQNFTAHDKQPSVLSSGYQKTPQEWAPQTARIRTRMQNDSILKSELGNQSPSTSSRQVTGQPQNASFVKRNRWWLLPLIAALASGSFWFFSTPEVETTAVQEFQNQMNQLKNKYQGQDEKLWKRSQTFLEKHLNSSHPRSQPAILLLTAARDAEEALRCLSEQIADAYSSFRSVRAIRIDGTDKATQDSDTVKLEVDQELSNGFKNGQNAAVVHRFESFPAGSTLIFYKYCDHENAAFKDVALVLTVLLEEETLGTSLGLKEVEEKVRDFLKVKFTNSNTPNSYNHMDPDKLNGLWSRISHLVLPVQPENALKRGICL

[10] = target: Alpha-bungarotoxin (Bungarus multicinctus) (UniProt P60615); test: alpha-bungarotoxin binders on microarray, profiling panel, artefact control for SMM control protein annotation, biochemical, small-molecule microarray, Alexa647 label, 635/667 nm fluorescence (AID 1117); details: alpha-BTX-A647 binding fluorescence, higher = more signal
Chain of Alpha-bungarotoxin (Bungarus multicinctus) (P60615 whole entry, looked up): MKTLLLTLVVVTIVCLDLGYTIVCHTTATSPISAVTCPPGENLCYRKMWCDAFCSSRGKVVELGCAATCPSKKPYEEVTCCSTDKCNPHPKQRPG

Row | SMILES | composite z-score [1] | z-score [2] | composite z-score [3] | composite z-score [4] | composite z-score [5] | composite z-score [6] | composite z-score [7] | composite z-score [8] | composite z-score [9] | composite z-score [10]
1 | COCCOC(=O)N1C(=O)[C@@]2(c3cc(C#CC4(O)CCCCCC4)ccc31)[C@H](C(=O)N1CCCCCCC1)[C@H]1C(=O)O[C@H](c3ccccc3)[C@H](c3ccccc3)N1[C@@H]2c1ccc(O)cc1 | 0.554 | -0.937 | 0.333 | 1.31 | 0.639 | 0.629 | 1.9 | 2.13 | 3.24 | 1.73
2 | C=C(/C(=C/C[C@@H](OC(=O)c1ccncc1)c1ccc(CO)o1)c1cnc2ccccc2c1)C(C)C | -1.09 | -1.05 | 0.846 | 1.64 | -0.116 | -0.124 | -0.0626 | 0.221 | 1.36 | 0.474
3 | C=C[C@H](OC)[C@@H](OC(=O)Nc1ccc(SC)cc1)c1ccc(O)c(F)c1 | 0.998 | 3.8 | -0.367 | 0.0665 | -0.0093 | -0.0486 | 0.0008 | -0.443 | 1.31 | 0.358
4 | COc1cc(CO)cc(I)c1O[C@H]1C=C(C(=O)NCCO)C[C@@H](NCCc2c[nH]c3ccccc23)[C@@H]1O | -0.552 | -2.76 | 0.688 | 0.228 | -0.56 | -0.0032 | 0.116 | 0.758 | 0.762 | 0.988
5 | O=C1O[C@H](c2ccccc2)[C@H](c2ccccc2)N2[C@H]1[C@@H](C(=O)Nc1nc3ccccc3s1)[C@]1(C(=O)Nc3ccc(C#CC4(O)CCCCCC4)cc31)[C@H]2c1ccc(O)cc1 | 1.38 | -0.733 | 0.596 | 1.94 | 0.597 | -0.0125 | -0.203 | -0.387 | 1.58 | 2.17
6 | CO[C@H]1COC(=O)[C@H](Cc2ccccc2)NC(=O)CC=C[C@@H](C)[C@H](OC)COC(=O)CC=C[C@@H]1C | 0.482 | 0.401 | 1.11 | -0.0075 | -0.61 | -0.134 | 0.0022 | -0.0682 | 0.311 | 0.426
7 | COc1cc2c(cc1OC)CN(C(=O)[C@@H]1[C@H]3C(=O)O[C@H](c4ccccc4)[C@H](c4ccccc4)N3[C@H](c3ccccc3OCCO)[C@@]13C(=O)Nc1ccccc13)CC2 | 1.01 | -2.02 | 0.187 | 0.421 | 0.234 | 0.213 | -0.0213 | 0.0101 | -0.345 | 2.07
8 | O=C1c2ccccc2[C@](Cc2ccccc2I)(C(=O)NCc2ccccc2)[C@H](c2ccc(CO)cc2)N1Cc1ccccc1C(F)(F)F | -0.32 | 0.344 | -1.38 | -0.027 | 0.988 | -0.148 | -0.0146 | 1.06 | -0.08 | -0.442
9 | C=C(CCCC)/C(=C/C[C@H](OC(=O)c1ccncc1)c1cccc(OCCO)c1)c1cc(C(=O)OC)ccc1OC | 0.799 | -2.61 | 0.385 | 0.267 | -0.784 | 0.0394 | 0.14 | -0.226 | 0.516 | 0.582
10 | O=C1C2C=CC(C(O)C(c3ccccc3)c3ccccc3)N(Nc3ccc([N+](=O)[O-])cc3)C2C(=O)N1c1ccccc1 (stereo not given) | 1.46 | -0.871 | 0.737 | 0.858 | 0.808 | 0.122 | -0.0211 | 0.676 | 0.935 | 1.42
11 | COCCCNC(=O)[C@@]1(c2ccc([N+](=O)[O-])cc2)CC(=O)N(C2CCCCC2)[C@@H]1c1ccc(CO)cc1 | 0.361 | -0.558 | -0.256 | -0.702 | -0.762 | -0.418 | -0.8 | -0.811 | -0.218 | -0.374
12 | COCCOC(=O)N1C(=O)[C@@]2(c3cc(C#CCC(C(=O)OC)C(=O)OC)ccc31)[C@H](c1ccccc1OCCO)N1[C@H](c3ccccc3)[C@H](c3ccccc3)OC(=O)[C@H]1[C@@H]2C(=O)N1CCCCCCC1 | 1.39 | -2.05 | 1.24 | 2.17 | 1.49 | 0.697 | 0.626 | 2.62 | 1.31 | 2
13 | C#CCNC(/C=C/c1ccccc1)CO (stereo not given) | 0.105 | 0.501 | 0.421 | -0.0934 | -0.448 | -0.172 | 0.0121 | -0.0784 | 0.296 | 0.331
14 | CCCC=C(CCC)[C@@H](NS(=O)(=O)c1cccc(C(F)(F)F)c1)c1ccc(C(=O)OC)cc1 | 1.19 | -0.0175 | -0.81 | 0.266 | -0.385 | 1.12 | 1.06 | 2.97 | 0.209 | 0.398
15 | COc1cc([C@@H]2N[C@H](C(=O)O)Cc3c2[nH]c2ccccc32)cc(OC)c1OC | 0.297 | -0.0056 | 0.649 | -0.0344 | -0.494 | -0.0328 | -0.221 | 0.0374 | 0.0517 | 0.441
